Experimental data: the supplement of paper PMC11417369
± gives the standard deviation of the averaged measurements. Over roughly 25,000 sequences, “ln(normalized median fluorescence intensity)” has its median near 8.6; the highest 2% begin near 10. The sample holds the highest values, similar sequences and a random draw of the others, so the mix is not that of the screen.

Tested on: PfAP2-EXP AP2 domain (GST-tagged)
Test: gcPBM binding intensity (ln(normalized median fluorescence intensity)); higher = stronger DNA binding
Outline: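 After 1 h on an Agilent 4 × 180k array of primer-extended double-stranded 36-bp intergenic genomic probes and negative controls, bound GST-tagged P. falciparum DNA-binding domains were detected with Alexa488 anti-GST antibody and scanned at 488 nm. The domains had been expressed in E. coli, and binding took place in 1× PBS with 1% milk, 0.2 mg/ml BSA, 0.5% salmon testes DNA and 0.03% Triton X-100. Binding intensity is the highest Masliner-normalised natural-log median intensity across replicate spots of either probe orientation.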

Sequence | gcPBM binding intensity (ln)
AAAAATAAAAAAAGCACACACATATAAATAAATATA [CACACA_site6968] | 8.69 ± 0.6
TATTATGTTATATATTGTACATGTTTATTGAAACAA [XGTACX_site5605] | 8.66 ± 0.21
TATATATATATATTATGTACTCATTTATTATCTTTT [XGTACX_site8051] | 9.97 ± 0.13
TTTTTTTTTTTTTTTTGTACGTAAAAAAATATATAC [XGTACX_site1290] | 8.36 ± 0.22
TAATATTGACTATATACACACATATATATATATATA [CACACA_site575] | 10.2 ± 0.28
TATATGACAAGATAAAGTACAAATTTGTATATATAT [XGTACX_site3027] | 8.97 ± 0.25
CATATTAGGACAAAGTGTACATATATATATATATAT [XGTACX_site1172] | 10.3 ± 0.27
ACAAAAATATTATATTGTACATTATTAGTTCATATT [XGTACX_site6750] | 8.5 ± 0.3
AAAAATAAAGGGTGTGCACACAAAAATATATATATA [CACACA_site1727] | 9.805 ± 0.078
TTGATTAAAATTAGTACACACAAAATACATGCGGGG [CACACA_site5284] | 9.2 ± 0.3
ATATACATATATATATGTACTTATTTATTTATTTAT [XGTACX_site2532] | 8.56 ± 0.26
CCAAATTTATAAAGAACACACACATATATATATATA [CACACA_site7900] | 9.99 ± 0.4
TTATGGTTATACATATGTACATATATATATATATAT [XGTACX_site1494] | 10.3 ± 0.2
ATTTTTAATCATTTACAACCTAGTGATTATACAAAT [CACACA_negctrl_site1089] | 8.51 ± 0.35
TATAATGAGGATAATAGTACATATGAATACAAAAAA [XGTACX_site3665] | 8.86 ± 0.45
ATATATATATATATATGTACTTATTTATATATTTAT [XGTACX_site7811] | 10.1 ± 0.25
TTTTTTTTTTACTTCACACATATACATTTATATTTA [CACACA_site4385] | 8.7 ± 0.44
AATAAGTTATTATTTTGTACACATAAATAATACGTT [XGTACX_site814] | 8.32 ± 0.3
TGTGCACGCATATACACACACAAATACAATGATAAA [CACACA_site6656] | 8.65 ± 0.36
ATATATAATTAATTTTGTACACATAAAAAAAAAAAT [XGTACX_site6647] | 8.59 ± 0.42
TAATTAATAATAATATGTACATATTAATATATTATT [XGTACX_site6900] | 8.29 ± 0.24
TAAGGTAGTTCTGTATCACACACATATATATATATA [CACACA_site8693] | 10.1 ± 0.26
TATAAATTTAAAATGACACACACTAAAATTATTTAA [CACACA_site1239] | 8.36 ± 0.42
TCAATTTTACTTGTTTGTACATAAAATAATAAGGTT [XGTACX_site3732] | 8.44 ± 0.47

Sequence | gcPBM binding intensity (ln)
AAAAAAAAAAAAAACACACACATATATATATATATA [CACACA_site1891] | 10.2 ± 0.3
AATTTCTATTTTGTGAGTACATACTCCTATTATATA [XGTACX_site3210] | 8.78 ± 0.26
TTTAAGCAAAAACACACACACATATATATATATATA [CACACA_site349] | 10.1 ± 0.41
AATATTTTAAATATTGCATGCAATGAAAAATGTAAA [TGCATGCA_site139] | 10.2 ± 0.31
TTTTTTAATTAATTACCTTTGAATGTGTATTAGGAC [GTGCAC_negctrl_site651] | 8.49 ± 0.26
TGCTTATCCATTTCTACACACAAAAAAAAAAAAAAA [CACACA_site37] | 8.28 ± 0.28
ACTAATAAAGGTGTAATACACACTATAAAAAGGAAT [CACACA_site1124] | 8.88 ± 0.57
CCTATAATAAATAATACACACATATTGTAAATATAT [CACACA_site7496] | 8.46 ± 0.53
TATTTATATAGACACACACACATATATTTATATTTT [CACACA_site7240] | 8.52 ± 0.45
TTTTTTTTATTTTGTTGTACGCTTATTTGTATATAT [XGTACX_site7325] | 8.95 ± 0.45
ATATATATTATAATCTGTACATAAATATATAATAAA [XGTACX_site5425] | 8.39 ± 0.33
TCGGGAGGGGGGAAGCGTACATATATAAAATTATTA [XGTACX_site4683] | 10.4
GAAAAAAGAAATTAAACATGCATCTGCAAATTTAAA [TGCATGCA_site974] | 8.34 ± 0.42
AACATATACACGAACACACACACATATATATATATA [CACACA_site502] | 10.1 ± 0.38
AAATCGAACAAATTATGTACTAAAAAAAAAATTTAT [XGTACX_site6399] | 8.39 ± 0.4
TATATATATATAGATGCATGCAATTACATATAACAA [TGCATGCA_site118] | 10.2 ± 0.23
AAATAAAATACATATAAACACACATATAAACCAACA [CACACA_site8789] | 8.88 ± 0.61
AAATTTATAAATTAAAGTACATATTTCTTGAATATT [XGTACX_site859] | 8.34 ± 0.48
AAGCATAAAGTATATAGTACATATATATATATATAT [XGTACX_site2945] | 10.2 ± 0.26
GTAATACCCAAACACACACACATACCCATATATATA [CACACA_site5510] | 8.88 ± 0.52
ATATATTTATTTATATGTACATATTATATATTATAG [XGTACX_site3371] | 8.55 ± 0.35
AGTTTCCATATGAGGTGTACATATATAATTTATTAT [XGTACX_site2369] | 8.72 ± 0.4
AATAATAATAGTAATATGTACATATATATATATATA [TGCATGCA_negctrl_site542] | 10.1 ± 0.33
ATAAAAACATAAAAATGTACATATATATATATATAT [XGTACX_site7165] | 10.1 ± 0.25
